Source: PubChem (Broad Institute)
aSyn 5UTR act = Activators working through SNCA 5'UTR binding (MLPCN); alpha-synuclein 5'UTR reporter, activators screen; activity score, % (tested at 7.5 µM), hits read low; hit rate 7.1% among 300,000; in the data active = activity score below about -60%
* hit, by the source's call. The list is a sample of the results.

SMILES	aSyn 5UTR act
O=C(CN1C(=O)c2ccccc2S1(=O)=O)c1cccc(Br)c1	84.2
S=C(N/N=C1\CCc2ccccc21)NC1CCCCC1	-105.9*
c1ccc(Sc2ncnc3c2oc2ccccc23)nc1	-194.6*
CCC(SC1=Nc2ccccc2C2=NC(CC(C)C)C(=O)N12)C(=O)Nc1ccc2c(c1)OCO2 (configuration not stated)	-64.0*
CCOC(=O)c1c(C)[nH]c(C(=O)OCC(=O)NCCc2ccc(OCC)c(OCC)c2)c1C	60.1
Cc1sc2nc3ccc(N4CCCC4)nn3c(=O)c2c1C	-170.8*
O=C(Nc1cccc(F)c1)c1ccc(-c2ccccc2Cl)o1	-172.6*
Cn1c(SCC(=O)Nc2ccccc2F)nnc1-c1cccs1	-78.5*
CSc1nnc2c(n1)[nH]c1c(C)cccc12	-106.7*
c1ccc(-c2ccc3c(n2)CCCO3)cc1	-112.8*
COc1ccc(OC)c(NC(=O)NC2(C(F)(F)F)Oc3ccccc3O2)c1	-72.7*
O=C(NCc1cccs1)c1cc(-c2cccs2)on1	-169.2*
COc1ccc(/C=C/C(=O)Nc2cccc(S(=O)(=O)NC3=NCCCCC3)c2)cc1	-67.4*
Cn1ccs/c1=N\C(=O)Nc1ccccc1	-128.4*
CCc1cc2c(=O)c(-c3cscn3)coc2cc1O	-139.1*
O=C(Nc1ccc(F)cc1)Nc1ccc2c(c1)CCC2	-119.8*
COC(c1ccccc1)c1nnc(CCC(=O)N(C)Cc2cccc(-n3cccn3)c2)o1 (configuration not stated)	-72.0*
N#C/C(=C\c1cccs1)Sc1nc2ccccc2s1	-68.3*
N#C/C(=C\c1ccc(Cl)cc1)c1nc2ncccc2[nH]1	-94.3*
Clc1ccc(-c2nnc(NC3=NCCCCC3)o2)cc1	75.1
COc1ccc(C2=Nc3ccccc3OC2)cc1	-189.5*
CCCCNC(=S)N/N=C/c1cccc(OCC)c1O	-73.3*
Cc1ccc2nsnc2c1NC(=O)c1ccc([N+](=O)[O-])o1	-173.5*
COc1ccc(CN(C)CC(=O)Nc2ccccc2-c2ccccc2)c(OC)c1	46.2
CC(=O)Oc1ccc([C@@H]2COc3c(ccc4c3C=CC(C)(C)O4)C2)c(OC(C)=O)c1	-152.4*
SMILES	aSyn 5UTR act
CN1CCN(c2ccc(NC(=O)COc3ccccc3)cc2Cl)CC1	-192.1*
Cc1ccc(N=C2NC(=O)/C(=C\c3cccs3)S2)cc1C	-85.2*
COc1ccccc1N1C(=O)S/C(=C\c2cc(C)n(C)c2C)C1=O	-127.6*
O=Cc1[nH]c2ccccc2c1N(C(=O)CCl)c1ccc([N+](=O)[O-])cc1	84.2
O=C(Cn1c(=O)sc2ccccc21)NCc1ccccn1	-68.3*
COc1ccc(Oc2ccc(-c3ccn[nH]3)cc2)cc1	-76.2*
O=C(c1ccccc1)c1nnc(-c2ccccc2F)o1	-104.3*
CNS(=O)(=O)c1ccc(NC(=O)Nc2cccc(F)c2)cc1	-89.1*
CCc1ccc(-c2cc(-c3n[nH]c(=S)n3CC)c3ccccc3n2)cc1	-68.5*
Oc1ccc(Cl)cc1-c1cc(-c2ccccc2)n[nH]1	-99.2*
COc1ccc(C(=O)N2CCN(Cc3ccc4c(c3)OCO4)CC2)cc1[N+](=O)[O-]	46.4
O=C(Nc1cccc(Cl)c1)Nc1ccc2nccnc2c1	-163.2*
O=C1c2ccccc2CN1c1ccccc1	-107.3*
CC(C)(C)c1ccc(/C=C2\SC(=O)N(CCNC(=O)c3cccc(S(=O)(=O)N4CCOCC4)c3)C2=O)cc1	-89.2*
Cc1ccc(NC(=S)Nc2ccccn2)c(C)c1	-146.9*
O=C(C[n+]1cc(-c2ccc(F)cc2)n2c1CCC2)c1cccs1	-144.4*
CS(=O)(=O)c1ccccc1-c1nc(-c2ccc(C(F)(F)F)cc2)no1	-62.1*
CC(=O)c1cnc2nc(SCc3ccccc3)nn2c1C	-156.9*
CCOc1ccc(N(CC(=O)NCc2ccccc2C)S(C)(=O)=O)cc1	-91.3*
CC(C)(C)c1cnnn1-c1ccc(/C=N/Nc2ccc([N+](=O)[O-])cc2)cc1	-95.4*
O=C(Nc1nc2ccc(S(=O)(=O)N3CCCC3)cc2s1)C1CCCCC1	72.5
CC(C)COc1ccc(C(=O)Nc2ccc(NC(=O)c3ccco3)c(Cl)c2)cc1	-149.5*
CC(C)COC(=O)c1ccc(NC(=O)C2C3CCC(C3)C2C(=O)O)cc1 (configuration not stated)	-131.3*
Cc1ccc(C(=O)Nc2ncc(Cc3ccc(F)cc3)s2)o1	-106.5*
O=c1nc(/C=C/c2cc([N+](=O)[O-])ccc2Cl)cc(C(F)(F)F)[nH]1	-67.1*
SMILES	aSyn 5UTR act
Cc1cc(Cl)ccc1NC(=S)Nc1ccccn1	-90.9*
O=[n+]1cc(-c2cc3ccccc3o2)n([O-])c2c1CCCC2	-91.5*
O=C(NCCc1ccccc1)c1ccc(-n2cnnn2)cc1	-66.1*
CCOC(=O)c1ccc(Nc2nc(=O)c3cccnc3s2)cc1	-133.2*
CCOC(=O)Nc1sc2c(c1C#N)CCC(C)C2 (configuration not stated)	-160.6*
Cc1cc(C)cc(NC(=S)Nc2ccccn2)c1	-104.5*
CCCCn1cnc2c(cnn2-c2ccc(Cl)cc2)c1=O	-108.6*
O=C(CCl)Nc1ccc2c(c1)OCO2	-89.6*
Brc1ccc(-c2cn3c(n2)SCC3)cc1	-179.1*
NCCOc1ccc(C2CCCCC2)cc1	71.4
Oc1ccc2ccccc2c1C=Nc1ccccc1-c1nc2ccccc2[nH]1	-79.1*
Cn1nnnc1SCC(=O)Nc1ccc2c(c1)OCO2	-98.8*
COc1ccc(C(=O)COc2ccccc2C#N)cc1	-126.7*
O=C(Nc1ccccc1)Nc1ccc(Cl)nc1Cl	-93.5*
CCCc1nn(C)c(C(=O)Nc2ccc(CC)cc2)c1Cl	-73.9*
CSc1nsc(N/N=C/c2ccc3c(c2)OCO3)c1C#N	-230.7*
Cc1ccc(O)c(NC(=O)c2cc(-c3cccs3)on2)c1	-231.0*
O=C(Cc1nc2ccccc2[nH]1)c1ccc(Cl)cc1	-79.6*
CC(=O)n1c(Cl)c(NC(=O)CCl)c2ccccc21	-80.2*
COc1cc(C2Nc3ccccc3C(=O)N2c2ccc(Cl)cc2)c(Cl)cc1OCC(=O)O (configuration not stated)	-137.4*
Cc1ccccc1OCc1nc(-c2cccnc2)no1	-70.6*
Cn1cccc1-c1nc2ccc(NC(=O)c3ccco3)cc2[nH]1	-131.9*
Clc1ccc(COn2ccnc2)cc1Cl	-104.0*
COc1ccc(-c2nc3cc(NC(=S)NC(=O)Cc4ccccc4)ccc3o2)cc1	-143.2*
C/C(=N\Nc1cccc(C(=O)O)c1)c1cc2ccccc2o1	-66.4*
SMILES	aSyn 5UTR act
COC(=O)c1ccc2[nH]c3c(c2c1)CC(C)CC3 (configuration not stated)	-95.5*
NC(=O)CSc1nnc(-c2ccc3c(c2)OCO3)o1	-91.3*
COc1ccc(NC(=O)N2CCCCCC2)cc1	-76.9*
O=C(CSc1ccc(F)cc1)Nc1ccccc1Br	-74.5*
CCOc1cc(CNc2ccc(N3CCCC3)cc2)cc(Cl)c1OC	-67.0*
CC(C)Oc1ccccc1/C=N/Nc1ccccc1[N+](=O)[O-]	-209.4*
CCOC(=O)c1c(C)oc2c1C(=O)c1ccccc1C2=O	-133.7*
O=C(N/N=C/c1cn(-c2cccs2)nc1-c1ccccc1)c1ccccc1Cl	-63.2*
Oc1ccccc1-c1cc(-c2ccc(F)cc2)n[nH]1	-127.6*
COc1ccc(CC(=O)Nc2cc3oc4ccccc4c3cc2OC)cc1	-161.5*
Fc1ccc(CSc2nc3ncccc3[nH]2)cc1	-104.7*
